# Measurements as given in the supplement of paper PMC8728848.
# Only a selection was taken, and the strongest signals are over-represented in it overall.
# B1: YghJ (Escherichia coli), E3PJ90 (protein)
# chain: MNKKFKYKKSLLAAILSATLLAGCDGGGSGSSSDTPPVDSGTGSLPEVKPDPTPNPEPTPEPTPDPEPTPEPIPDPEPTPEPEPEPVPTKTGYLTLGGSQRVTGATCNGESSDGFTFKPGEDVTCVAGNTTIATFNTQSEAARSLRAVEKVSFSLEDAQELAGSDDKKSNAVSLVTSSNSCPANTEQVCLTFSSVIESKRFDSLYKQIDLAPEEFKKLVNEEVENNAATDKAPSTHTSPVVPVTTPGTKPDLNASFVSANAEQFYQYQPTEIILSEGRLVDSQGYGVAGVNYYTNSGRGVTGENGEFSFSWGEAISFGIDTFELGSVRGNKSTIALTELGDEVRGANIDQLIHRYSTTGQNNTRVVPDDVRKVFAEYPNVINEIINLSLSNGATLGEGEQVVNLPNEFIEQFNTGQAKEIDTAICAKTDGCNEARWFSLTTRNVNDGQIQGVINKLWGVDTNYKSVSKFHVFHDSTNFYGSTGNARGQAVVNISNAAFPILMARNDKNYWLAFGEKRAWDKNELAYITEAPSIVRPENVTRETASFNLPFISLGQVGDGKLMVIGNPHYNSILRCPNGYSWNGGVNKDGQCTLNSDPDDMKNFMENVLRYLSNDRWLPDAKSSMTVGTNLETVYFKKHGQVLGNSAPFAFHKDFTGITVKPMTSYGNLNPDEVPLLILNGFEYVTQWGSDPYSIPLRADTSKPKLTQQDVTDLIAYMNKGGSVLIMENVMSNLKEESASGFVRLLDAAGLSMALNKSVVNNDPQGYPDRVRQRRSTPIWVYERYPAVDGKPPYTIDDTTKEVIWKYQQENKPDDKPKLEVASWQEEVEGKQVTQFAFIDEADHKTPESLAAAKQRILDAFPGLEVCKDSDYHYEVNCLEYRPGTDVPVTGGMYVPQYTQLDLSADTAKAMLQAADLGTNIQRLYQHELYFRTNGRQGERLNSVDLERLYQNMSVWLWNETKYRYEEGKEDELGFKTFTEFLNCYTNNAYVGTQCSAELKKSLIDNKMIYGEESSKAGMMNPSYPLNYMEKPLTRLMLGRSWWDLNIKVDVEKYPGVVNTNGETVTQNINLYSAPTKWFAGNMQSTGLWAPAQQEVSIESKSTVPVTVTVALADDLTGREKHEVSLNRPPRVTKTYDLKANDKVTFKVPYGGLIYIKGDSKEVQSADFTFTGVVKAPFYKDGKWQHDLNSPAPLGELESASFVYTTPKKNLNASNYTGGLEQFANDLDTFASSMNDFYGRDSEDGKHRMFTYKNLPGHKHRFANDVQISIGDAHSGYPVMNSSFSPNSTTLPTTPLNDWLIWHEVGHNAAETPLTVPGATEVANNVLALYMQDRYLGKMNRVADDITVAPEYLEESNGQAWARGGAGDRLLMYAQLKEWAEKNFDIKKWYPDGTPLPEFYSEREGMKGWNLFQLMHRKARGDEVSNDKFGGKNYCAESNGNAADTLMLCASWVAQTDLSEFFKKWNPGANAYQLPGASEMSFEGGVSQSAYNTLASLDLPKPEQGPETINQVTEHKMSAE
# Columns and labels:
# Assay in all cases: glycan array binding signal (z-score within array); higher = stronger binding
# Settings in all cases: glycan notation: IUPAC condensed, linker removed
# Gal6S(b1-3)GlcNAc = molecular target: Gal6S(b1-3)GlcNAc
# In short: (§1)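 Columns mapping to the same glycan were averaged after glycan names were converted to IUPAC-condensed notation. The data come from 3228 arrays in the Consortium for Functional Glycomics database, limited to those with an available protein sequence. Binding is reported as a within-array Z-score averaged across arrays of one protein sequence and across linkers.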
# Gal6S(b1-3)GlcNAc6S = molecular target: Gal6S(b1-3)GlcNAc6S
# In short: as §1
# GalNAc(b1-4)GlcNAc = molecular target: GalNAc(b1-4)GlcNAc
# In short: as §1
# GalNAc(b1-4)GlcNAc6S = molecular target: GalNAc(b1-4)GlcNAc6S
# In short: as §1
# [1] = molecular target: GlcNAc(b1-2)Man(a1-3)[GlcNAc(b1-2)Man(a1-6)]Man(b1-4)GlcNAc(b1-4)GlcNAc
# In short: as §1
# [2] = molecular target: GlcNAc(b1-2)[GlcNAc(b1-4)]Man(a1-3)[GlcNAc(b1-4)][GlcNAc(b1-2)[GlcNAc(b1-6)]Man(a1-6)]Man(b1-4)GlcNAc(b1-4)GlcNAc
# In short: as §1
# GlcNAc(b1-3)Fuc = molecular target: GlcNAc(b1-3)Fuc
# In short: as §1
# [3] = molecular target: GlcNAc(b1-3)Gal(b1-4)GlcNAc(b1-3)Gal(b1-4)GlcNAc(b1-3)Gal(b1-4)GlcNAc(b1-3)Gal(b1-4)GlcNAc(b1-2)Man(a1-3)[GlcNAc(b1-3)Gal(b1-4)GlcNAc(b1-3)Gal(b1-4)GlcNAc(b1-3)Gal(b1-4)GlcNAc(b1-3)Gal(b1-4)GlcNAc(b1-2)Man(a1-6)]Man(b1-4)GlcNAc(b1-4)GlcNAc
# In short: as §1
# [4] = molecular target: GlcNAc(b1-3)Gal(b1-4)GlcNAc(b1-3)[GlcNAc(b1-3)Gal(b1-4)GlcNAc(b1-3)]GalNAc
# In short: as §1
# [5] = molecular target: GlcNAc(b1-3)Gal(b1-4)GlcNAc(b1-6)[GlcNAc(b1-3)]Gal(b1-4)GlcNAc
# In short: as §1
# GlcNAc(b1-6)GalNAc = molecular target: GlcNAc(b1-6)GalNAc
# In short: as §1
# [6] = molecular target: Kdn(a2-3)Gal(b1-4)[Fuc(a1-3)]GlcNAc
# In short: as §1
# [7] = molecular target: Man(a1-3)[Man(a1-6)]Man(a1-6)[Man(a1-3)]Man
# In short: as §1
# [8] = molecular target: Neu5Ac(a2-3)Gal(b1-3)GlcNAc(b1-3)GalNAc
# In short: as §1
# [9] = molecular target: Neu5Ac(a2-3)Gal(b1-3)GlcNAc6S
# In short: as §1
# [10] = molecular target: Neu5Ac(a2-3)Gal(b1-4)GlcNAc(b1-3)Gal(b1-3)GlcNAc
# In short: as §1
# [11] = molecular target: Neu5Ac(a2-3)Gal(b1-4)GlcNAc(b1-3)Gal(b1-4)GlcNAc(b1-3)Gal(b1-4)GlcNAc(b1-2)Man(a1-3)[Neu5Ac(a2-3)Gal(b1-4)GlcNAc(b1-3)Gal(b1-4)GlcNAc(b1-3)Gal(b1-4)GlcNAc(b1-2)Man(a1-6)]GalNAc
# In short: as §1
# [12] = molecular target: Neu5Ac(a2-3)Gal(b1-4)[Fuc(a1-3)]GlcNAc(b1-3)Gal
# In short: as §1
# [13] = molecular target: Neu5Ac(a2-6)Gal(b1-4)GlcNAc(b1-2)Man(a1-3)Man(b1-4)GlcNAc(b1-4)GlcNAc
# In short: as §1
# [14] = molecular target: Neu5Ac(a2-6)Gal(b1-4)GlcNAc(b1-6)[Gal(b1-3)]GalNAc
# In short: as §1
# [15] = molecular target: Neu5Ac(a2-8)Neu5Ac(a2-3)Gal(b1-4)GlcNAc
# In short: as §1
# [16] = molecular target: Neu5Ac(a2-8)Neu5Ac(a2-3)[Gal(b1-3)GalNAc(b1-4)]Gal(b1-4)Glc
# In short: as §1
# [17] = molecular target: Neu5Ac(a2-8)Neu5Gc(a2-3)Gal(b1-4)GlcNAc
# In short: as §1
# [18] = molecular target: Neu5Gc(a2-6)Gal(b1-4)GlcNAc
# In short: as §1
# [19] = molecular target: Neu5Gc(b2-6)Gal(b1-4)GlcNAc
# In short: as §1
binder,measurement,setting,value
B1,glycan array binding signal (z-score),Gal6S(b1-3)GlcNAc,0.437
same,glycan array binding signal (z-score),Gal6S(b1-3)GlcNAc6S,2.04
same,glycan array binding signal (z-score),GalNAc(b1-4)GlcNAc,1.36
same,glycan array binding signal (z-score),GalNAc(b1-4)GlcNAc6S,0.943
same,glycan array binding signal (z-score),[1],0.16
same,glycan array binding signal (z-score),[2],-0.048
same,glycan array binding signal (z-score),GlcNAc(b1-3)Fuc,-0.862
same,glycan array binding signal (z-score),[3],4.26
same,glycan array binding signal (z-score),[4],2.97
same,glycan array binding signal (z-score),[5],-1.26
same,glycan array binding signal (z-score),GlcNAc(b1-6)GalNAc,-1.05
same,glycan array binding signal (z-score),[6],-0.222
same,glycan array binding signal (z-score),[7],-1.22
same,glycan array binding signal (z-score),[8],-0.159
same,glycan array binding signal (z-score),[9],-0.847
same,glycan array binding signal (z-score),[10],0.515
same,glycan array binding signal (z-score),[11],2.64
same,glycan array binding signal (z-score),[12],-1.23
same,glycan array binding signal (z-score),[13],-1
same,glycan array binding signal (z-score),[14],-1.4
same,glycan array binding signal (z-score),[15],5.47
same,glycan array binding signal (z-score),[16],0.298
same,glycan array binding signal (z-score),[17],-0.939
same,glycan array binding signal (z-score),[18],-0.154
same,glycan array binding signal (z-score),[19],3.37
